BaF3 parental: reduces parental Ba/F3 cell viability, JAK2V617F counter-screen. CellTiter-Glo ATP luminescence. inhibition, % at 5.6 µM. 220,000 compounds, 1.1% hits;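 active = inhibition above a per-campaign cutoff, the mean inhibition of all tested compounds plus 3 SD, cut at about 27% in these data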
aSyn UTR inh: 5' untranslated region of α-synuclein, MLPCN primary screen; alpha-synuclein 5'UTR reporter, inhibitor activity; inhibition, % (tested at 7.5 µM); 300,000 compounds, 0.82% hits; AID 1813; in the data active = inhibition above about 60%;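 also: H4 neuroglioblastoma cells stably carrying SNCA 5'UTR luciferase fusion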
IEC-6 cytotox: counter-screen for KLF5 inhibitors: cytotoxicity in IEC-6 cells; IEC-6 cytotoxicity, luminescence viability; inhibition, % at 5 µM; 290,000 compounds, 0.78% hits; AID 1825; in the data active = inhibition above about 22%
APP transl inh: APP translation inhibition. SH-SY5Y APP 5'UTR-luciferase reporter, luminescence. inhibition, % at 2 µM. 190,000 compounds, 0.82% hits. AID 1285;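 active = inhibition above a set limit, derived from the sample mean plus 3 SD, cut at about 45% in these data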
KLF5 inh: inhibitors of KLF5 expression | DLD-1 KLF5 promoter-luciferase reporter, luminescence | inhibition, % at 5 µM | 290,000 compounds, 0.23% hits | AID 1700;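 active = inhibition above a per-plate limit of that plate's mean compound inhibition plus 3 SD, cut at about 60% in these data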;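 also: higher means less KLF5 promoter-driven luciferase light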
Ba/F3 V617F tox: loss of viability in JAK2V617F-driven Ba/F3 cells | inhibition, % at 5.6 µM | 220,000 compounds, 1.1% hits | Ba/F3 EpoR-JAK2V617F viability, ATP luminescence;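 active = inhibition above the campaign mean plus 3 SD over all tested compounds, cut at about 24% in these data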;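 also: cytokine-independent growth of Ba/F3 cells driven by EpoR plus mutant JAK2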
Hits are given with their value; – = inactive; ? = inconclusive; · = no result given. Shown are actives, neighbours in structure and some others; about 2.2% of the full set was active somewhere.

SMILES | BaF3 parental | aSyn UTR inh | IEC-6 cytotox | APP transl inh | KLF5 inh | Ba/F3 V617F tox
COC(=O)c1cccc(NC(=O)NC(=O)c2ccccc2Cl)c1 | – | 95 | – | · | – | –
CN1/C(=C\C(=O)C[n+]2ccc(C(=O)c3ccccc3)cc2)C(C)(C)c2ccccc21 | – | – | – | – | – | –
COc1ccc(N=C2S/C(=C\c3ccc(Cl)c([N+](=O)[O-])c3)C(=O)N2CCN(C)C)cc1 | · | 80.6 | – | · | – | ·
Cc1ccc(-c2cn(-c3ccccc3)c3[n+]2CCCS3)cc1 | 67 | – | – | – | – | 77
CSc1ccc(/C=N/NC(=O)c2ccccc2Cl)cc1 | – | – | – | – | – | –
Cc1ccc(CC(=O)NCc2ccc(F)cc2)cc1 | 57.7 | – | 50.3 | – | – | 35.0
O=C(N/N=C/c1ccc(OC(=O)c2ccc(Br)cc2)cc1)c1ccncc1 | · | – | – | · | – | ·
COc1ccc(C)c2sc(N(CCCN(C)C)C(=O)c3ccc(S(=O)(=O)N4CCc5ccccc5C4)cc3)nc12 | · | 91 | · | · | · | ·
COC(=O)c1cc(-c2ccc(Br)cc2)c2c(=O)n(C)c(=O)n(C)c2n1 | · | – | – | · | – | ·
O=C(NC1CC1)c1ccc(NS(=O)(=O)c2ccc(F)cc2)cc1 | · | – | · | · | · | ·
Cc1ccc(-n2nc3c(N4CCC(C(=O)NCCc5cccs5)CC4)nnc(C)c3c2C)cc1 | · | 90 | – | · | – | ·
CC1(C)Cc2nc3sc4c(SCC(=O)O)ncnc4c3cc2CO1 | – | – | – | · | – | –
CCC/C(O)=C1\C(=O)CC(C)(C)CC1=Nc1ccc(OC)cc1OC | – | – | – | 86.4 | – | –
CCOCc1nnc(NC(=O)c2ccc(OC)cc2)s1 | – | – | – | 47 | – | –
CCS(=O)(=O)N1Cc2ccccc2CC1C(=O)Nc1ccc(F)c(F)c1F (stereo not given) | · | – | – | · | – | ·
O=C(COC(=O)c1cccc(NS(=O)(=O)c2ccc(F)c(F)c2)c1)NC(=O)NC1CCCC1 | – | – | – | – | – | –
Nc1ccc(C(=O)N/N=C/c2cn(Cc3ccccc3F)c3ccccc23)cc1 | · | 72 | – | · | – | ·
CCn1nnnc1SCC(=O)c1cccc(OC)c1 | 45 | – | – | – | – | –
Cc1cccc(N2C(=O)c3cccc4c(N5CCCCC5)c([N+](=O)[O-])cc(c34)C2=O)c1C | – | 62 | – | – | – | –
C[n+]1ccccc1N1CCN(c2ccccc2Cl)CC1 | 62 | – | – | – | – | 56
O=C1c2ccccc2C(=O)C1c1nccc2ccccc12 | – | 99 | – | – | – | –
Cn1c(=O)c(-c2cc(Br)ccc2N)nc2ccccc21 | 46.0 | – | – | – | – | 40.1
CCCCNS(=O)(=O)c1ccc(S(=O)(=O)NCc2ccncc2)cc1 | 38.9 | – | – | – | – | 33.5
Cc1ccc(S(=O)(=O)NCc2ccncc2)c(C)c1C | 83.9 | – | – | – | – | 55.1
C/C(=N\S(=O)(=O)c1ccc(C)cc1)N1CCCCC1 | 79.8 | – | – | – | – | –
SMILES | BaF3 parental | aSyn UTR inh | IEC-6 cytotox | APP transl inh | KLF5 inh | Ba/F3 V617F tox
O=C(Nc1nc2ccccc2[nH]1)c1ccc([N+](=O)[O-])cc1 | – | – | – | – | – | –
CN(Cc1cn(C)nc1-c1ccc(Oc2ccccc2)cc1)C1CCOC1 (stereo not given) | – | – | – | · | – | –
CCOc1ccccc1NC(=O)CN(c1ccc(OC)cc1)S(=O)(=O)c1c(C)noc1C | 74.6 | – | – | 88.8 | – | 78.5
COc1ccccc1N1C(=NC(=O)CCc2ccccc2)SC2CS(=O)(=O)CC21 (stereo not given) | · | – | – | · | – | ·
CNc1nc(SC)n(C)c(=O)c1N=O | – | – | – | · | – | –
Cc1n(C)c2cc(Cl)ccc2[n+]1Cc1ccccc1 | 94 | – | – | – | – | 56
Cc1ccccc1-n1ccnc1SCC(=O)NC1CCCC1 | · | – | – | · | – | ·
CCCCn1c(O)c(/C=C2\C=NN=C2c2ccccc2)sc1=S | – | – | – | – | – | –
C(=N\Nc1ccc2nncn2n1)/c1ccccn1 | – | 67 | – | · | – | –
Oc1ccccc1CN1CCC(C(O)(c2ccccc2)c2ccccc2)CC1 | – | – | – | – | – | –
Cn1c2ccccc2c2nnc(SCC(N)=O)nc21 | · | – | – | · | – | ·
CCCN1C(=O)/C(=C/c2ccc(C)s2)SC1=Nc1ccc(OC)cc1 | – | – | – | – | – | –
O=[N+]([O-])c1ccc(Nc2ccccc2)c2nonc12 | · | – | – | · | – | ·
CCOc1ccc(N2C(=O)C(CC(=O)Nc3ccccc3)N(Cc3ccccn3)C2=S)cc1 (stereo not given) | 27.4 | – | – | – | – | –
Cc1ccc(-c2csc3nc4c5ccccc5c(NCCCN(C)C)nn4c(=O)c23)cc1 | – | 115.6 | – | – | – | –
CCOc1cccc2sc(N(CCCN(C)C)C(=O)c3ccc(S(=O)(=O)N(C)Cc4ccccc4)cc3)nc12 | · | ? | – | · | – | ·
O=C(C1CC1)N1CCC(c2nc(-c3ccc(S(=O)(=O)NCC4CCCO4)cc3)no2)CC1 (stereo not given) | 34.6 | – | – | – | – | –
Cc1ccc(S(=O)(=O)Nc2cccc3ncccc23)cc1 | – | – | – | · | – | –
COc1cc(C(=O)N/N=C(\c2ccccc2)c2ccccn2)cc(OC)c1OC | – | 81 | – | 82 | – | –
CCc1nc2ccc(C(=O)NCc3ccco3)cc2nc1CC | – | – | – | – | – | –
CN(C)c1ccc(CNc2ccc3c(c2)ncn3C)cc1 | 33 | – | – | – | – | –
Cn1cc(/C=N/n2cnc3scc(-c4ccc(Cl)cc4)c3c2=O)c2ccccc21 | – | 87.0 | 22.0 | 90.4 | – | –
OC(CCc1ccncc1)COc1ccccc1 (stereo not given) | · | – | · | · | · | ·
C/C(=N\NC(=O)c1ccccc1O)C1CC1 | · | – | – | · | – | ·
COC(=O)c1c(NC(=O)c2ccccc2)sc2c1CC(C)(C)NC2(C)C | – | – | – | – | – | –
SMILES | BaF3 parental | aSyn UTR inh | IEC-6 cytotox | APP transl inh | KLF5 inh | Ba/F3 V617F tox
O=C(OCc1nc(-c2ccccc2)oc1COC(=O)c1ccco1)c1ccco1 | 54.1 | – | – | – | – | –
O=C(c1c[nH]c2ccccc12)C(O)C(c1ccccc1)N1CCOCC1 (stereo not given) | – | – | – | – | – | –
CCCCOc1cccc(/C=C(\C#N)C(=O)NC2CC2)c1 | · | – | – | · | – | ·
Cc1cccc(NC(=O)c2onc3c2CCCC3)n1 | – | 85.8 | – | – | – | –
COc1cc(/C=C2\CCC/C(=C\c3ccc(O)c(OC)c3)C2=O)ccc1O | · | – | – | · | – | ·
CCOc1ccc(N2C(=O)C(CC(=O)Nc3ccc(F)cc3)N(Cc3ccccn3)C2=S)cc1 (stereo not given) | – | – | – | – | – | –

Compound activity (PubChem BioAssay)
